The nature of assay [1]: viability loss in pontine glioma line – cell-based, SU-DIPG-XVII, MIPE5.0, CellTiter-Glo, qHTS, dose response (AID 1347060).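 As to AC50: cells exposed to compound for 48 hours before viability readout.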 The following applies: CellTiter-Glo ATP luminescence. On the technique in general: Cellular ATP, detected with luciferase, serves as a proxy for viable cell number.
A short description of assay [2]: viability loss in pontine glioma line – cell-based, SU-DIPG-XIII, MIPE5.0, CellTiter-Glo, qHTS, dose response (AID 1347064; cut-off not given, nearly all actives have AC50 up to about 23 µM;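 as to AC50: cells exposed to compound for 48 hours before the viability read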). The following applies: CellTiter-Glo ATP luminescence.
Assay [3] is described as follows: viability loss in pontine glioma line – cell-based, SU-DIPG-XXV, MIPE5.0, CellTiter-Glo, qHTS, dose response (AID 1347065).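 Also: cells exposed to compound for 48 hours before ATP readout.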 As to conditions: CellTiter-Glo ATP luminescence.
Assay [4] in a line: JHH-DIPG-1 glioma cell viability, MIPE5.0 library, CellTiter-Glo luminescence, qHTS (AID 1347067).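 Also: cells exposed to compound for 48 hours before readout.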 As to conditions: JHH-DIPG-1 glioma viability, CellTiter-Glo ATP luminescence.
A short description of assay [5]: growth inhibition of DIPG cells – cell-based, MIPE4.0 library, CellTiter-Glo luminescence, qHTS (AID 1347066; cut-off not given, nearly all actives have AC50 up to about 30 µM;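 also: cells exposed to compound for 48 hours before readout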). The following applies: SU-DIPG-VI viability, CellTiter-Glo ATP luminescence.
Assay [6] is described as follows: growth inhibition of DIPG cells – cell-based, MIPE5.0 library, qHTS (AID 1347068; cut-off not given, nearly all actives have IC50 up to about 30 µM). As to conditions: SU-DIPG-XXV viability.
Assay [7] is described as follows: compounds altering HSF1 focus formation in cells – imaging, Selleck Cancer Library (AID 1347162; in the data active = plate-normalised HSF1 focus index below about 0.46). The following applies: human cells, HSF1 nuclear foci imaging, at 10 µM; SSMD: measured here: HSF1 foci SSMD mean; cell count: measured here: cell number; plate-normalised HSF1 focus index: stronger effect = lower value.

We go through four compounds from PubChem BioAssay.

Molecules are shown by their SMILES. Inconclusive results are not listed. Active and inactive are the calls of the source. Unless noted, the limit is not given here; nearly all actives have AC50 up to about 26 µM.

As usually defined, the AC50 is the midpoint of the concentration-response curve, whichever way the signal moves. As to `O=C(/C=C\n1cnc(-c2cc(C(F)(F)F)cc(C(F)(F)F)c2)n1)NNc1ccccn1`, the AC50 in assay [1] is 2950 nM (active); in assay [2], 295 nM (active); in assay [3] it was 5250 nM (active); in assay [4] it was 13200 nM (active).

Consider `CCOc1ccc(Cc2cc([C@@H]3O[C@H](CO)[C@@H](O)[C@H](O)[C@H]3O)ccc2Cl)cc1`, for which the result in assay [1], in assay [2], in assay [3], in assay [5], in assay [4] and in assay [6] was inactive. The compound also registered an SSMD in assay [7] of 1.4. This compound also returned a cell count in assay [7] of 6780. Further, the plate-normalised HSF1 focus index in assay [7] is 1.07 (inactive).

For `CCCCNc1ncc(-c2ccc(CN3CCOCC3)cn2)c(NC2CCC(O)CC2)n1` (configuration not stated), the AC50 in assay [1] is 2570 nM (active); in assay [3], 1820 nM (active). In addition, the call in assay [2] was inactive.

As to `O=C(C[C@@H]1C/C=C\CCC(=O)O[C@H](c2ccccc2)CNC1=O)NCc1ccc(Cl)cc1`, the result in assay [1], in assay [2], in assay [3], in assay [5], in assay [4] and in assay [6] was inactive.
